Screening data from PubChem BioAssay.
Compounds with a hit are over-represented: about 10% of the library has one in this group of screens.
ELG1 DNA repair: ELG1-dependent DNA repair inhibition; Potency, µM (series often up to 46.1 µM), for inactives: top-dose activity change, negative = inhibition, most hits filed as inhibitors; hit rate 2.3% among 330,000; HEK293T ELG1-luciferase reporter, luminescence, 16 h; DNA damage induced by 5-fluorouridine; AID 504467; note: % is set by controls: 0 for no effect and ±100 for the full control effect; nearly all actives have a fitted effect of over 55% in size
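Cells (2,000 per well) received 5-fluorouridine plus test compound or DMSO and were incubated 16 hr at 37 °C, 5% CO2. Luciferase activity was read by luminescence 30 min after ONE-Glo addition; signal suppression marked inhibition of damage-induced ELG1 function.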
SW480 rereplic: DNA re-replication induction in SW480 cells; SW480 DNA re-replication, Hoechst DNA content imaging, 48 h; Potency, µM (doses to about 46.1 µM), inactives show at the top dose re-replication activation, usual class: activators; hit rate 1.8% among 340,000; AID 624297; note: % of control where 0% means no effect; nearly all actives have a fitted effect of over 55% in size
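Hoechst fluorescence of nuclei (405 nm excitation, 500-530 nm emission) measured by plate-scanning imager after 48 hr compound exposure at 37 C; re-replication scored as increased number of nuclei with elevated intensity.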
Gal4-VP16 FLuc: counter-screen for ROR gamma inhibitors: Gal4-VP16 reporter; Drosophila S2 Gal4-VP16 UAS-luciferase, luminescence, 20 h; Potency, µM (series often up to 53.6 µM), without a hit: top-dose activity, negative = inhibition, usual class: inhibitors; hit rate 3.5% among 310,000; AID 2546;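 note: Gal4-VP16 expression switched on by copper sulfate through the metallothionein promoter; % is set by controls: 0 for no effect and ±100 for the full control effect; nearly all actives have a fitted effect of over 50% in size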
RORgamma inh: blocks mouse ROR gamma transcriptional activity | P51450 | hit rate 5.4% among 310,000 | Potency, µM (doses to about 53.6 µM), without a hit: at the top dose activity change, negative = inhibition, most hits filed as inhibitors | Drosophila S2 Gal4-RORgamma UAS-luciferase reporter, 20 h; note: % is set by controls: 0 for no effect and ±100 for the full control effect; nearly all actives have a fitted effect of over 60% in size
Target sequence (P51450 whole entry, looked up, the tested form may be a part): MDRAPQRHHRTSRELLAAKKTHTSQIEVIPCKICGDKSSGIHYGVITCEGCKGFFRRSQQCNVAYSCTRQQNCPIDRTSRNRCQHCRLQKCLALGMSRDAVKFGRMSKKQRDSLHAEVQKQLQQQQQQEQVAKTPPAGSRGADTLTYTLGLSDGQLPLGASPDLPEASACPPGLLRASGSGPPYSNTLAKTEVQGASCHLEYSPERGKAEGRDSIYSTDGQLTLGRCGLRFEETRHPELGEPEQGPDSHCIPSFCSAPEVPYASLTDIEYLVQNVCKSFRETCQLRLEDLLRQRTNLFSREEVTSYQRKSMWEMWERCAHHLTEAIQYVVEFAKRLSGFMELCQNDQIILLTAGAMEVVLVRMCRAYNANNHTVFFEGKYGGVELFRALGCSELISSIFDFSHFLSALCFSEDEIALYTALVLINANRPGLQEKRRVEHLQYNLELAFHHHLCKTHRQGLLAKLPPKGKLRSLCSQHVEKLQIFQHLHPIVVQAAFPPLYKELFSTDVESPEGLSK
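Read-out: Photinus luciferase luminescence; inhibitors lower reporter signal. Insect Schneider cells with Gal4-ROR gamma fusion under metallothionein promoter, UAS reporter; 700 uM final copper sulfate induction, 20 hr, ambient temperature.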
MCF10A rerep: induces DNA re-replication in MCF 10a normal breast cells; MCF 10A DNA re-replication, Hoechst nuclear intensity, 48 h; Potency, µM (top dose mostly 46.1 µM), for the others: top-dose activity, positive = re-replication, actives largely listed as activators; hit rate 2.9% among 350,000; AID 624296; note: % of control where 0% means no effect; nearly all actives have a fitted effect of over 50% in size
* marks the source's active call; other numbers are inactive results; ? = inconclusive; / = not tested or not shown; ! = a repeat was not active; [ ] = another dose, or the depositor's remark. Calls come from the whole dose curve; as a rule, active = well fitted curve in the direction sought with a large enough effect; inconclusive = small, poorly fitted or top-dose-only effect, or another doubt; inactive = no such curve, though single readings can be large; an effect the other way counts as inactive or inconclusive. Potency is the fitted concentration of half-maximal effect.

SMILES	ELG1 DNA repair	SW480 rereplic	Gal4-VP16 FLuc	RORgamma inh	MCF10A rerep
CC(C)OC(=O)c1ccc(NC(=O)c2cncc(Br)c2)cc1	?	-9.2%	-10.0%	?	?
Cc1ccc(NC(=O)C(Cc2ccccc2)N2C(=O)C3C4CCC(C4)C3C2=O)cc1Cl (stereo unspecified)	18.4µM*	?	-10.9%	20.5%	?
Cc1cc(-c2c(C)[nH]n(-c3ccc(Cl)cc3)c2=O)n[nH]1	?	?	0.631µM*	0.112µM*	14.4%
CC(Cc1ccc(O)c(O)c1)C(C)Cc1ccc(O)c(O)c1 (stereo unspecified)	/	0.366µM*!	-0.4%	-0.4%	?
CCOC(=O)c1c(C)[nH]c(N=Nc2ccccc2C)c1C	?	-3.9%	?	3.98µM*	-6.3%
CCCCn1c(-c2csc3ccccc23)n[nH]c1=S	-1.9%	-10.2%	?	7.94µM*	3.4%
COc1ccc(NC(=O)Nc2cccc3c2O[C@H](CN(C)S(C)(=O)=O)[C@@H](C)CN([C@H](C)CO)C3=O)cc1	?	-1.9%	/	/	-3.3%
CCOC(=O)Cn1nc(NC(=O)c2cc(OC)cc(OC)c2)cc1C	?	-2.4%	-5.9%	-24.6%	20.6µM*
COc1ccc(CCNC(=S)NC(=O)c2ccccc2)cc1OC	-0.1%	3.2%	7.08µM*	4.47µM*	7.3%
Cc1noc(C)c1S(=O)(=O)N1CCC(C(=O)Nc2ccc(OC(F)(F)F)cc2)CC1	?	2.6%	?	-2.4%	15.8µM*
CC(=O)Nc1ccc(/C(C)=N/Nc2nc(N3CCOCC3)nc(N3CCOCC3)n2)cc1	?	1.6%	-17.7%	2.9%	0.3%
CC(/C=C/c1ccc2c(c1)OCO2)=N\NC(=O)C(O)c1ccccc1 (stereo unspecified)	0.0%	-9.4%	19.7%	16.2%	1.4%
Cn1cc(CC(=O)NCCN2CCOCC2)c2ccccc21	2.8%	23.1µM*	-5.0%[10 µM]	0.9%	14.9%
O=C1CC(C(=O)O)C2(CCCC2)O1 (stereo unspecified)	/	-12.5%	/	/	-2.4%
O=C(N/N=C/C=C/c1ccccc1)c1cccs1	?	-0.4%	2.82µM*	2.82µM*	-2.6%
CCCC(=O)Nc1c(I)cc(I)c(C[C@H](CC)C(=O)O)c1I	/	2.8%	14.2%	-9.2%	2.7%
NC(=O)c1ccc(NC(=O)CN2C(=O)NC(c3ccccc3)(c3ccccc3)C2=O)cc1	11.1%	-20.4%	7.0%	25.7%	1.7%
Cc1ccc(NC(=S)NC(NC(=O)c2ccccc2)C(Cl)(Cl)Cl)c(C)c1 (stereo unspecified)	?	3.8%	?	?	?
CC(=O)Nc1ccc(SCC(=O)c2c(N)n(Cc3ccccc3)c(=O)n(C)c2=O)cc1	?	-11.0%	4.0%	21.4%	16.6%
COc1ccc(C2(CNC(=O)c3cccc([N+](=O)[O-])c3)CCCCC2)cc1OC	?	2.5%	0.4%	30.6%[10 µM]	3.7%
COc1ccc(N2CCN(C(=S)Nc3ccccc3)CC2)cc1	0.7%	-3.8%	?	12.6µM*	?
Cc1cccc([C@@H]2CN(C)CCc3c2cc(O)c(O)c3Cl)c1	/	/	-11.2%	-27.6%	/
Cc1nnc(NC(=O)c2ccc(Br)cc2)s1	?	-0.2%	-5.7%	11.6%	5.9%
COc1ccc(NC(=O)CCC2CCCCC2)cc1S(=O)(=O)N1CCCCC1	?	0.8%	-14.0%	-20.7%	14.8%
CC(C)N(C(=O)[C@H]1C[C@H](CC(=O)NCC23CC4CC(CC(C4)C2)C3)C(=O)N2CCc3c([nH]c4cc(CCC(=O)N(C)C)ccc34)[C@]12C)C(C)C	?	-0.8%	/	/	?
SMILES	ELG1 DNA repair	SW480 rereplic	Gal4-VP16 FLuc	RORgamma inh	MCF10A rerep
COc1ccc(C=CC(C)=NNC(=O)c2ccncc2)cc1	/	?	/	/	1.9%
CCN(CC(=O)Nc1c(F)cccc1F)C(=O)CN(C)S(=O)(=O)c1ccc(F)cc1	8.2%	2.0%	/	/	2.8%
COc1ccc(C)cc1NC(=O)CNC(c1ccccc1)c1ccc(C)cc1 (stereo unspecified)	6.51µM*	2.59µM*	-5.4%	4.7%	?
CCOC(=O)c1ccc(S(=O)(=O)NCC(C)(C)N2CCOCC2)cc1	3.0%	-2.3%	2.9%	18.6%	?
O=C(CN1C(=O)c2cccc3cccc1c23)N1CCN(c2cccc(Cl)c2)CC1	-3.1%	2.6%	-2.8%	-12.1%	-3.1%
O=C(Nc1sc2c(c1C(=O)c1ccccc1)CCCC2)c1cccnc1	-27.8%	-2.9%	1.9%	-19.7%	12.3%
CC(C)c1ccccc1NC(=S)NCc1ccccc1F	2.5%	-7.0%	?	?	0.0%
CCNC(=O)N1CCC(c2nc3ccccc3s2)CC1	1.7%	?	-10.1%	23.8%	?
CN(CCc1ccccc1)C(=O)c1cccc(NC(=O)Cc2cccc([N+](=O)[O-])c2)c1	23.1µM*	-3.2%	/	/	5.5%
Cc1ccc2c(c1)[C@H]1[C@H](CO2)[C@H](c2ccccc2)[C@]2(C)C(=O)Nc3ccccc3C(=O)N12	?	9.2µM*	/	/	3.26µM*
Cc1ccc(CC2CC(=O)N(c3cc(Cl)ccn3)C2=O)cc1 (stereo unspecified)	?	-6.7%	1.1%	24.2%	1.3%
CCCCCCCc1ccc(C2NC(=S)NC3=C2C(=O)c2ccccc23)cc1 (stereo unspecified)	-1.2%	1.1%	?	5.62µM*	-1.8%
C=CCOC(=O)N[C@@H](c1ccccc1)[C@@H](C)[N+](=O)[O-]	/	/	1.9%	-0.8%	/
COc1ccc(CCNC(=O)c2ccc([N+](=O)[O-])cc2Cl)cc1OC	/	-4.3%	/	/	1.2%
O=C(NNC(=O)c1ccccc1OCc1ccccc1)c1ccccc1F	?	-8.2%	-13.8%	-17.0%	3.0%
Cc1nc(N2CCC(C)CC2)c2oc3ccccc3c2n1	20.6µM*	-14.2%[9.22 µM]	?	12.6µM*	?
O=c1c(-c2ccc(F)cc2)nc2cnc(N3CCNCC3)nc2n1Cc1ccc(F)cc1	/	/	?	14.1µM*	/
Cc1ccc(N/N=C(\C#N)C(N)=S)cc1C	?	20.3%	?	2.82µM*	?
COc1ccc(/C=N/NC(=O)CCC(=O)Nc2ccc(F)cc2)c(OC)c1	-3.1%	-12.7%	1.9%	20.4%[1.91 µM]	2.6%
N/C(=N\OC(=O)c1ccccc1)c1ccccn1	?	-3.2%	?	1.58µM*	-3.9%
CC(=O)c1ccc2noc(-c3ccc(Cl)cc3)c2c1	-2.5%	16.4µM*	-2.5%	?	?
Cc1ccc(C(=O)OCC(=O)NCCc2ccccc2)cc1C	?	-7.9%	/	/	-1.8%
